Results as given in the supplement of paper PMC10849652.
Of roughly 7,900 targets only a part is listed; those with a hit were picked by preference. About 0.6% of all pairs of compound and target were hits.

Experiments:
Assay in all cases: log2 fold change, soluble protein after heating vs DMSO (PISA); higher = thermal stabilisation; K562 cells, 10 uM, 30 min; active = over 0.2 and 3.5 SD of the protein, either way, in both replicates (recomputed)
[1] = compound: CS(=O)(=O)c1ccc(-c2cnc(N)c(C(=O)Nc3ccccc3)n2)cc1
Procedure, shortened: (§1)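 Thermal stability values are relative to control samples and come from duplicates. They are expressed as log2 fold changes. For measurement, K562 cells (2×10^6 cells/mL) received 10 μM compound for 30 min, and aliquots were heated for 3 min over 48°C-58°C, pooled, and extracted at 4°C in PBS with 0.5% NP-40. Soluble protein, the supernatant after 21,000xg for 90 min, was quantified by TMTpro 16plex LC-MS/MS with equalised channel sums.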

crizotinib = compound: C[C@@H](Oc1cc(-c2cnn(C3CCNCC3)c2)cnc1N)c1c(Cl)ccc(F)c1Cl [crizotinib]
Procedure, shortened: as §1

[2] = compound: C[C@@H]1COCCN1C2=NC(=NC(=C2)C3(CC3)S(=O)(=O)C)C4=C5C=CNC5=CC=C4
Procedure, shortened: as §1

[3] = compound: C[C@H](C1=CC=C(C=C1)C(=O)NC2=C3C=CNC3=NC=C2)N
Procedure, shortened: as §1

duvelisib = compound: C[C@H](Nc1ncnc2nc[nH]c12)c1cc2cccc(Cl)c2c(=O)n1-c1ccccc1 [duvelisib]
Procedure, shortened: as §1

gandotinib = compound: Cc1cc(Nc2cc(CN3CCOCC3)c3nc(C)c(Cc4ccc(Cl)cc4F)n3n2)n[nH]1 [gandotinib]
Procedure, shortened: as §1

tozasertib = compound: Cc1cc(Nc2cc(N3CCN(C)CC3)nc(Sc3ccc(NC(=O)C4CC4)cc3)n2)n[nH]1 [tozasertib]
Procedure, shortened: as §1

[4] = compound: Cc1cc(SCc2sc(-c3ccc(C(F)(F)F)cc3)nc2C)ccc1OCC(=O)O
Procedure, shortened: as §1

doramapimod = compound: Cc1ccc(-n2nc(C(C)(C)C)cc2NC(=O)Nc2ccc(OCCN3CCOCC3)c3ccccc23)cc1 [doramapimod]
Procedure, shortened: as §1

ispinesib = compound: Cc1ccc(C(=O)N(CCCN)[C@@H](c2nc3cc(Cl)ccc3c(=O)n2Cc2ccccc2)C(C)C)cc1 [ispinesib]
Procedure, shortened: as §1

bafetinib = compound: Cc1ccc(NC(=O)c2ccc(CN3CC[C@H](N(C)C)C3)c(C(F)(F)F)c2)cc1Nc1nccc(-c2cncnc2)n1 [bafetinib]
Procedure, shortened: as §1

[5] = compound: Cc1cccc(CC(=O)N2CCc3c2ccc(-c2cn(C)c4ncnc(N)c24)c3F)n1
Procedure, shortened: as §1

nilotinib = compound: Cc1cn(-c2cc(NC(=O)c3ccc(C)c(Nc4nccc(-c5cccnc5)n4)c3)cc(C(F)(F)F)c2)cn1 [nilotinib]
Procedure, shortened: as §1

[6] = compound: Cc1nc(Nc2n[nH]c3c2CN(C(=O)N[C@H](CN(C)C)c2ccccc2)C3(C)C)c2sccc2n1
Procedure, shortened: as §1

dasatinib = compound: Cc1nc(Nc2ncc(C(=O)Nc3c(C)cccc3Cl)s2)cc(N2CCN(CCO)CC2)n1 [dasatinib]
Procedure, shortened: as §1

[7] = compound: Cc1ncc(-c2ccnc(Nc3ccc(S(C)(=O)=O)cc3)n2)n1C(C)C
Procedure, shortened: as §1

[8] = compound: Cn1cc(-c2ccc3c(c2)CCN3C(=O)Cc2cccc(C(F)(F)F)c2)c2c(N)ncnc21
Procedure, shortened: as §1

[9] = compound: Cn1cc(-c2ccc3nnc(C(F)(F)c4ccc5ncccc5c4)n3n2)cn1
Procedure, shortened: as §1

tipifarnib = compound: Cn1cncc1[C@@](N)(c1ccc(Cl)cc1)c1ccc2c(c1)c(-c1cccc(Cl)c1)cc(=O)n2C [tipifarnib]
Procedure, shortened: as §1

mubritinib = compound: FC(F)(F)c1ccc(/C=C/c2nc(COc3ccc(CCCCn4ccnn4)cc3)co2)cc1 [mubritinib]
Procedure, shortened: as §1

Measured: log2 fold change

WARS2 (UniProt Q9UGM6)
Sequence of UniProt Q9UGM6 (Q9UGM6 whole entry, looked up): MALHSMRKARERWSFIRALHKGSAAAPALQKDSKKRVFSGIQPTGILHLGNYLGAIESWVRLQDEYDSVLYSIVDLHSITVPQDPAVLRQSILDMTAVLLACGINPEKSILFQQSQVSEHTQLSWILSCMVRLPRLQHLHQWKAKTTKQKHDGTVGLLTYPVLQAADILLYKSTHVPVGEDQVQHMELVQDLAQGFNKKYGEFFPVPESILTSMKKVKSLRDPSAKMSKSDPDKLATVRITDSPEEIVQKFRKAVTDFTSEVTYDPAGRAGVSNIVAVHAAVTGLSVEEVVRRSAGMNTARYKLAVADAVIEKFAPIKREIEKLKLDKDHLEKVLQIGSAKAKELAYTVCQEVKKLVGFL
active: mubritinib -0.569
inactive: [1] -0.062 | crizotinib 0.09 | [2] 0.065 | [3] 0.027 | duvelisib 0.079 | gandotinib 0.006 | tozasertib -0.001 | [4] 0.04 | doramapimod 0.017 | ispinesib -0.085 | bafetinib -0.183 | [5] 0.016 | nilotinib -0.086 | [6] -0.008 | dasatinib -0.147 | [7] 0.047 | [8] 0.022 | [9] -0.056 | tipifarnib -0.046

WDR7 (UniProt Q9Y4E6)
Sequence of UniProt Q9Y4E6 (Q9Y4E6 whole entry, looked up): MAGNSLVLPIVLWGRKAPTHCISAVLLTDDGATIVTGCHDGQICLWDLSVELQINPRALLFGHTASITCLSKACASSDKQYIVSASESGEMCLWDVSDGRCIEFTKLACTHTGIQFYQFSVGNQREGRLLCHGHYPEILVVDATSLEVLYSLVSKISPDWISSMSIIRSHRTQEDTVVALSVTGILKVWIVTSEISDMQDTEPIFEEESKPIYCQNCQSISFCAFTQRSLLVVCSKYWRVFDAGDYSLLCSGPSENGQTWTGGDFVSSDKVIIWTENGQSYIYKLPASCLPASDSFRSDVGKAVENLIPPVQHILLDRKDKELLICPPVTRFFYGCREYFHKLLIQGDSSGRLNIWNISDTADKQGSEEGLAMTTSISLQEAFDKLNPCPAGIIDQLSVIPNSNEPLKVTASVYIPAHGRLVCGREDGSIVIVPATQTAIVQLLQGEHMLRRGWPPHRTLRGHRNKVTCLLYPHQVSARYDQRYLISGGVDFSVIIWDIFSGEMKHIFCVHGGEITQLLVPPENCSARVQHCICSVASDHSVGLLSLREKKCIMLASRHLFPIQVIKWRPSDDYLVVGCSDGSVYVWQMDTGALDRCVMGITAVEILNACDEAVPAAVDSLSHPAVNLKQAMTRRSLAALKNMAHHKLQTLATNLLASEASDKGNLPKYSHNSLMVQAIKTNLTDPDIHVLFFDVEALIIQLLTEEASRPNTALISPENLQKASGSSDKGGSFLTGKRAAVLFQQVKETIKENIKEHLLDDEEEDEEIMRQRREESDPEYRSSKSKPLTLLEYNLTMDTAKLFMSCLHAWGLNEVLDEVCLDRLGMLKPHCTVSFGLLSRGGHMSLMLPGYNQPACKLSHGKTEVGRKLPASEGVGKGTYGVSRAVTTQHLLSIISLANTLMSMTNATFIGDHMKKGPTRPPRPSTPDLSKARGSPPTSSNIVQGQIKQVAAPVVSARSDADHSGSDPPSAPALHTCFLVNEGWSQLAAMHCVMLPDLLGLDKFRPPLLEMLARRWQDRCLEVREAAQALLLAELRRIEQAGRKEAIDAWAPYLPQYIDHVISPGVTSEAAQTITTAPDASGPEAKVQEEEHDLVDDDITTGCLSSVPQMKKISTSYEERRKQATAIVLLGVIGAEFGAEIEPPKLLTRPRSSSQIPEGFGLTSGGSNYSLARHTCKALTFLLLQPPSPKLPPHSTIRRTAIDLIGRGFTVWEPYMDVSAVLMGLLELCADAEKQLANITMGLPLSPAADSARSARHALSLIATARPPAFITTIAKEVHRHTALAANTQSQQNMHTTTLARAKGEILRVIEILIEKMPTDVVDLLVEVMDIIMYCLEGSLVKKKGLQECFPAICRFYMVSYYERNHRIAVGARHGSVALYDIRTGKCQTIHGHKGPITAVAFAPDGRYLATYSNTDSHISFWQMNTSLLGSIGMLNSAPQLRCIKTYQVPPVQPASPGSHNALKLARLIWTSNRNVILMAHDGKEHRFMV
inactive: [1] 0.025 | crizotinib 0.024 | [2] -0.029 | [3] -0.096 | duvelisib 0.042 | gandotinib -0.009 | tozasertib -0.003 | [4] 0.08 | doramapimod 0.065 | ispinesib -0.075 | bafetinib -0.034 | [5] 0.082 | nilotinib -0.089 | [6] -0.01 | dasatinib -0.058 | [7] -0.034 | [8] 0.085 | [9] -0.084 | tipifarnib 0.058 | mubritinib -0.118

VDAC1 (UniProt P21796)
Sequence of UniProt P21796 (P21796 whole entry, looked up): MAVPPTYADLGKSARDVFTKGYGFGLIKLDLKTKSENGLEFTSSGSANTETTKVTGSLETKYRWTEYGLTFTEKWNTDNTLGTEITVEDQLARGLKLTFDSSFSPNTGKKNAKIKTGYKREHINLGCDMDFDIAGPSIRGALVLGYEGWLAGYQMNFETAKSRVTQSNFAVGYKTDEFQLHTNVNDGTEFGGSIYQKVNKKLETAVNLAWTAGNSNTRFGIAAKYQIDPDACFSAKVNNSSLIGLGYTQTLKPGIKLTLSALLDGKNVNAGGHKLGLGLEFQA
inactive: [1] 0 | crizotinib 0.076 | [2] -0.004 | [3] -0.063 | duvelisib -0.002 | gandotinib 0.017 | tozasertib 0 | [4] -0.031 | doramapimod -0.024 | ispinesib 0.034 | bafetinib -0.039 | [5] -0.037 | nilotinib 0.006 | [6] 0.025 | dasatinib 0.035 | [7] -0.005 | [8] 0.02 | [9] 0.008 | tipifarnib 0.017 | mubritinib 0.02

UBE4B isoform 4 (UniProt O95155)
Sequence of UniProt O95155 (O95155 whole entry, looked up): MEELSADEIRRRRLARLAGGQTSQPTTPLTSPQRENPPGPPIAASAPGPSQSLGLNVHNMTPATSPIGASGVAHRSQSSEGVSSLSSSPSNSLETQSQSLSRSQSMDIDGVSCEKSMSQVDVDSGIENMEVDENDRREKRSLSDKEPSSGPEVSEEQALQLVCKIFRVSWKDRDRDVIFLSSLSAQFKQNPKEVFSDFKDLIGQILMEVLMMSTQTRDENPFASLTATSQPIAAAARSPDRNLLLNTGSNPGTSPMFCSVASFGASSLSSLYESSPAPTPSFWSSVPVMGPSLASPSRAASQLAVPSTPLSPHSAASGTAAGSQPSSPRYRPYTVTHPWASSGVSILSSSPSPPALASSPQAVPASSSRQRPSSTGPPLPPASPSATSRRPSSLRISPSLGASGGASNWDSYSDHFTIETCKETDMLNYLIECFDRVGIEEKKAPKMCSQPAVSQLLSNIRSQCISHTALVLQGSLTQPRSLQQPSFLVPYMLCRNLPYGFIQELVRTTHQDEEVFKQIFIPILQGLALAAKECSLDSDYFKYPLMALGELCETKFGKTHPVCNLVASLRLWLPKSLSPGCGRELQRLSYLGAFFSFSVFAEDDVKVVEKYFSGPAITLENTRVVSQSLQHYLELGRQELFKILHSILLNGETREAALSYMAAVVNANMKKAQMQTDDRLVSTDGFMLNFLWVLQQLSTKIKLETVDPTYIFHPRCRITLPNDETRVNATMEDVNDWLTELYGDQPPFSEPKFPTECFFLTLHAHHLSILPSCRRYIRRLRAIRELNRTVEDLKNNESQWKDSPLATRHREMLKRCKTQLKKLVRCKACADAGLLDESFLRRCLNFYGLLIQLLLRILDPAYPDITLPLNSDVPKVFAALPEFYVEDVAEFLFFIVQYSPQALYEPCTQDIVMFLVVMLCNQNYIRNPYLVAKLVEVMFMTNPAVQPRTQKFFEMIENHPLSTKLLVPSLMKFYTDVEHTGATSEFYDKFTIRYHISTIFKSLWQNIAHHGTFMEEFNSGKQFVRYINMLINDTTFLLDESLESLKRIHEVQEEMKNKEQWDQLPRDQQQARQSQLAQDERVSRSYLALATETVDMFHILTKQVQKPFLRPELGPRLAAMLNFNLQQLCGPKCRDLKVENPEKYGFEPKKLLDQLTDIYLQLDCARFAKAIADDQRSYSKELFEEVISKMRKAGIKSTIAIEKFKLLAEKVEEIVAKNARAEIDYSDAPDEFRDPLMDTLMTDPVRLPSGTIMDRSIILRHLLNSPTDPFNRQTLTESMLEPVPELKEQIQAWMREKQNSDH
inactive: [1] 0.016 | crizotinib -0.013 | [2] 0.012 | [3] -0.015 | duvelisib 0.012 | gandotinib -0.048 | tozasertib 0.035 | [4] 0.019 | doramapimod -0.048 | ispinesib 0 | bafetinib -0.003 | [5] 0.053 | nilotinib -0.051 | [6] -0.011 | dasatinib -0.069 | [7] -0.024 | [8] -0.019 | [9] -0.011 | tipifarnib -0.024 | mubritinib 0.032

WDR43 (UniProt Q15061)
Sequence of UniProt Q15061 (Q15061 whole entry, looked up): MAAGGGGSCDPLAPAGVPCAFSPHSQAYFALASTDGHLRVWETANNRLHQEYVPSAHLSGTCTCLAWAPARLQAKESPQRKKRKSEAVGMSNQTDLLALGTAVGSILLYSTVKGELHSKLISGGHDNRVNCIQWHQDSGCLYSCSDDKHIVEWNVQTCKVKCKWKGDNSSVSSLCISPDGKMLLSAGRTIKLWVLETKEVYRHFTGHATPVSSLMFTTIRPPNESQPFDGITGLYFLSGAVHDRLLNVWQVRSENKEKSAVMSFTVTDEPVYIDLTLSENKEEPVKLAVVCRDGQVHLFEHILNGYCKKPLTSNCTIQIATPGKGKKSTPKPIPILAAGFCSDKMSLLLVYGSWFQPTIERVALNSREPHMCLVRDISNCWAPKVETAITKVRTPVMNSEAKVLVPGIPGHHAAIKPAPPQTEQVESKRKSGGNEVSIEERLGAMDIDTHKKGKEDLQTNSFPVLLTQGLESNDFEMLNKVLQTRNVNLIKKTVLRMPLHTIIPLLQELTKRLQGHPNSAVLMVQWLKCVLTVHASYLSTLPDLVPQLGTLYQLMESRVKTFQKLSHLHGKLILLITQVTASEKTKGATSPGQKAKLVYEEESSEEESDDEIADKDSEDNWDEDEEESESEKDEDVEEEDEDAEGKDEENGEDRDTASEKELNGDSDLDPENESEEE
inactive: [1] 0.008 | crizotinib 0.08 | [2] 0.016 | [3] -0.051 | duvelisib 0.062 | gandotinib 0.009 | tozasertib -0.012 | [4] -0.053 | doramapimod -0.035 | ispinesib 0.081 | bafetinib -0.041 | [5] -0.052 | nilotinib -0.013 | [6] 0.033 | dasatinib 0.015 | [7] 0.102 | [8] -0.022 | [9] 0.013 | tipifarnib 0.005 | mubritinib -0.024

TRMT10C (UniProt Q7L0Y3)
Sequence of UniProt Q7L0Y3 (Q7L0Y3 whole entry, looked up): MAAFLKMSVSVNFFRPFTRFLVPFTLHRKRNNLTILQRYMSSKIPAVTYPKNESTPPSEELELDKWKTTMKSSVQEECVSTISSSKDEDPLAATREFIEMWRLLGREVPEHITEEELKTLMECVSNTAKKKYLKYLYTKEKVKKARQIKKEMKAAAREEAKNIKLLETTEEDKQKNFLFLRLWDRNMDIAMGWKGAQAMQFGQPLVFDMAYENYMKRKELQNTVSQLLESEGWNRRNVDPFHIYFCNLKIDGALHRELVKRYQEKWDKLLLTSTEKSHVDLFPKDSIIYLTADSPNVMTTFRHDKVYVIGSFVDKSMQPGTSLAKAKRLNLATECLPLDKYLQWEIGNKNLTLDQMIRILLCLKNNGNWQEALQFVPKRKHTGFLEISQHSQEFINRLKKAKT
inactive: [1] 0.045 | crizotinib 0.03 | [2] 0.109 | [3] -0.013 | duvelisib 0.024 | gandotinib -0.072 | tozasertib 0 | [4] 0.069 | doramapimod -0.008 | ispinesib 0.017 | bafetinib -0.044 | [5] 0.107 | nilotinib -0.043 | [6] -0.066 | dasatinib -0.181 | [7] 0.012 | [8] 0.046 | [9] 0.038 | tipifarnib -0.037 | mubritinib 0.153
